Test results reported in ChEMBL document CHEMBL1961873, “Compounds: GSK PKIS; Assays: Nanosyn kinase panel” (2012).

Tests used:
[1] = biological target: Leukocyte tyrosine kinase receptor (Homo sapiens) (UniProt P29376); conditions: at 1 µM;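 also: each value is the mean inhibition of LTK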
[2] = biological target: Tyrosine-protein kinase Lyn (Homo sapiens) (UniProt P07948); conditions: at 0.1 µM
[3] = biological target: Tyrosine-protein kinase Lyn (Homo sapiens) (UniProt P07948); conditions: at 1 µM
[4] = biological target: Tyrosine-protein kinase Lyn (Homo sapiens) (UniProt P07948); conditions: at 0.1 µM; remark: listed apart in the source
[5] = biological target: Tyrosine-protein kinase Lyn (Homo sapiens) (UniProt P07948); conditions: at 1 µM; remark: listed apart in the source
[6] = biological target: T1, Tyrosine-protein kinase Mer (Homo sapiens) (UniProt Q12866); conditions: at 0.1 µM
T1 sequence (whole entry): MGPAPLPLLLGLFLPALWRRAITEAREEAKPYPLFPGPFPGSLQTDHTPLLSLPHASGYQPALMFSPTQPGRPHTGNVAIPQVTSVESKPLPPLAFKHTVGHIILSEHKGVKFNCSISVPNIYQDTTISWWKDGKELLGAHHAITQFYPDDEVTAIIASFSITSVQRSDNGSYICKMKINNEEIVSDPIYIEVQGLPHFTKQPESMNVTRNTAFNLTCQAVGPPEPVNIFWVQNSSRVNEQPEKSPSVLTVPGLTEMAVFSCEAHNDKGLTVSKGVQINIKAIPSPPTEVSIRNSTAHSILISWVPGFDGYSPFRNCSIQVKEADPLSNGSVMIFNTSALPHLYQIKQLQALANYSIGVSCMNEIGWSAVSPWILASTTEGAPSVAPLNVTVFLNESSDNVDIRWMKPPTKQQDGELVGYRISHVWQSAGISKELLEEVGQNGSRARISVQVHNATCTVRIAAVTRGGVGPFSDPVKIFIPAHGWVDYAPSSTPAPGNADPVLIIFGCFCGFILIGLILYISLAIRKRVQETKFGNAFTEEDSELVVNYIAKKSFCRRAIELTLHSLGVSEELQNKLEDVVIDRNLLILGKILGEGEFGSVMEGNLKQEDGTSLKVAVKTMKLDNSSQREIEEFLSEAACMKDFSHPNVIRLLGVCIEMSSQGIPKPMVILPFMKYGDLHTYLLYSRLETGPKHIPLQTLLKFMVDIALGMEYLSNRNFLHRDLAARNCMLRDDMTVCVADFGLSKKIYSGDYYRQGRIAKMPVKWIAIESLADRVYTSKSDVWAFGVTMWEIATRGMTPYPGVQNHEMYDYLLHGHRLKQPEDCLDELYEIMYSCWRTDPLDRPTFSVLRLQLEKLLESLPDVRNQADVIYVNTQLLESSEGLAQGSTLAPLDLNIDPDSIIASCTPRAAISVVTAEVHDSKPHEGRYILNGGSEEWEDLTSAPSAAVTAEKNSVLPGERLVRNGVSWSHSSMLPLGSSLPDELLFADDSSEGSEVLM

[7] = biological target: T1, Tyrosine-protein kinase Mer (Homo sapiens); conditions: at 1 µM
[8] = biological target: Hepatocyte growth factor receptor (Homo sapiens) (UniProt P08581); conditions: at 0.1 µM
[9] = biological target: Hepatocyte growth factor receptor (Homo sapiens) (UniProt P08581); conditions: at 1 µM
[10] = biological target: T2, Muscle, skeletal receptor tyrosine-protein kinase (Homo sapiens) (UniProt O15146); conditions: at 0.1 µM
T2 sequence (whole entry): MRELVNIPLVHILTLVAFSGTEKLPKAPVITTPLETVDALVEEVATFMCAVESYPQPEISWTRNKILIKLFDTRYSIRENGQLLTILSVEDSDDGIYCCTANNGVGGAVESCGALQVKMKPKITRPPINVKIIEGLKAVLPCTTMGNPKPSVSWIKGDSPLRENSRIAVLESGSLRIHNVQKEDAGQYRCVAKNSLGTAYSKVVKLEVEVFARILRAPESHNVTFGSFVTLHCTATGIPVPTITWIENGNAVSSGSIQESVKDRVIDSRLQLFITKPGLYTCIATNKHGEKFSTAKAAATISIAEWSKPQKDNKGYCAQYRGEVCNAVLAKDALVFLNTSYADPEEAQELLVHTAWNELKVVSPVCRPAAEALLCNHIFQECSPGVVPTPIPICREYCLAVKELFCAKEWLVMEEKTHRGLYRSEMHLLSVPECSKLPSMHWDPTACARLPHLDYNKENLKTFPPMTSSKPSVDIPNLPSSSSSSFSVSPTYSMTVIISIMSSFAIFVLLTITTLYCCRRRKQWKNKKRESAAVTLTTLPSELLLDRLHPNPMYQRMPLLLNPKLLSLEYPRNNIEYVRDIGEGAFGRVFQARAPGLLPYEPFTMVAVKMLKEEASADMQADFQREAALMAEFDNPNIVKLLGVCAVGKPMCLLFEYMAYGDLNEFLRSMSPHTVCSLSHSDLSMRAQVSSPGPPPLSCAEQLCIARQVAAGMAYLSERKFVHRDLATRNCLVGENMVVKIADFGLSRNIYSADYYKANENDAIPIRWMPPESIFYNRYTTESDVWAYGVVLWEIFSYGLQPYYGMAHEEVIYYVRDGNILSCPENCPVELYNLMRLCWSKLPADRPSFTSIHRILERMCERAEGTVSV

[11] = biological target: T2, Muscle, skeletal receptor tyrosine-protein kinase (Homo sapiens); conditions: at 1 µM
[12] = biological target: Platelet-derived growth factor receptor alpha (Homo sapiens) (UniProt P16234); conditions: at 0.1 µM
[13] = biological target: Platelet-derived growth factor receptor alpha (Homo sapiens) (UniProt P16234); conditions: at 1 µM
[14] = system: Platelet-derived growth factor receptor alpha (Homo sapiens), P16234 [D842V]; conditions: at 0.1 µM
[15] = system: Platelet-derived growth factor receptor alpha (Homo sapiens), P16234 [D842V]; conditions: at 1 µM
[16] = system: Platelet-derived growth factor receptor alpha (Homo sapiens), P16234 [T674I]; conditions: at 0.1 µM
[17] = system: Platelet-derived growth factor receptor alpha (Homo sapiens), P16234 [T674I]; conditions: at 1 µM
[18] = system: Platelet-derived growth factor receptor alpha (Homo sapiens), P16234 [V561D]; conditions: at 0.1 µM
[19] = system: Platelet-derived growth factor receptor alpha (Homo sapiens), P16234 [V561D]; conditions: at 1 µM
[20] = biological target: Platelet-derived growth factor receptor beta (Homo sapiens) (UniProt P09619); conditions: at 0.1 µM;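 also: reported value is the mean percent inhibition of the kinase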
Chain of Platelet-derived growth factor receptor beta (Homo sapiens) (P09619 whole entry): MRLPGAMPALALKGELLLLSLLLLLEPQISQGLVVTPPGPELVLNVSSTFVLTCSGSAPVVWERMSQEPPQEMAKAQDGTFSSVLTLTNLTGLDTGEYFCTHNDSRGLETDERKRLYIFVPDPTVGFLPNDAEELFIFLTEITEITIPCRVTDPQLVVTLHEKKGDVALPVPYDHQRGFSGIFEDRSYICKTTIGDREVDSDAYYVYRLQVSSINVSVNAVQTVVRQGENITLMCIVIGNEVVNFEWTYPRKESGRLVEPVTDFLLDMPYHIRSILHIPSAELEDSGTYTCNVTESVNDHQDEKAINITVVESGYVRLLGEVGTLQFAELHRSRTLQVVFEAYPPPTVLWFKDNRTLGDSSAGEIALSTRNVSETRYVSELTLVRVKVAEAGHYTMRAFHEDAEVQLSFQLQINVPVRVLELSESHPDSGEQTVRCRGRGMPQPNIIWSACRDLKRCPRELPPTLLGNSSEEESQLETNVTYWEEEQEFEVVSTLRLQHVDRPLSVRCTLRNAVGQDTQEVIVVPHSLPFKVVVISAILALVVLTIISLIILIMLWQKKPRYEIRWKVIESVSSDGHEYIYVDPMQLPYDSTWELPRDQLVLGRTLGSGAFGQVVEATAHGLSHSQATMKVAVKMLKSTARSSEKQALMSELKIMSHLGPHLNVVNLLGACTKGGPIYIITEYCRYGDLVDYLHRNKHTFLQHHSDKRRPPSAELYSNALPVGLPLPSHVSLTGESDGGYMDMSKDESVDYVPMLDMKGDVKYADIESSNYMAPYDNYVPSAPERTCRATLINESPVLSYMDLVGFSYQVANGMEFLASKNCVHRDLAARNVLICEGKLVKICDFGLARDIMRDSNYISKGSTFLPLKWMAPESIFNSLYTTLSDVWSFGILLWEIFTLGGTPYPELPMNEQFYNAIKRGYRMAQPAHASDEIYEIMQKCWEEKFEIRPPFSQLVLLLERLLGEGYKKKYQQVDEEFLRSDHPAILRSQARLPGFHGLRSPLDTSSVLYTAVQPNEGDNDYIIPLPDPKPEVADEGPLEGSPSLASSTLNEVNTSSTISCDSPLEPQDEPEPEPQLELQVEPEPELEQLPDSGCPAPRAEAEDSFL

Chain of Platelet-derived growth factor receptor alpha (Homo sapiens), P16234 [V561D] (P16234 whole entry V561D): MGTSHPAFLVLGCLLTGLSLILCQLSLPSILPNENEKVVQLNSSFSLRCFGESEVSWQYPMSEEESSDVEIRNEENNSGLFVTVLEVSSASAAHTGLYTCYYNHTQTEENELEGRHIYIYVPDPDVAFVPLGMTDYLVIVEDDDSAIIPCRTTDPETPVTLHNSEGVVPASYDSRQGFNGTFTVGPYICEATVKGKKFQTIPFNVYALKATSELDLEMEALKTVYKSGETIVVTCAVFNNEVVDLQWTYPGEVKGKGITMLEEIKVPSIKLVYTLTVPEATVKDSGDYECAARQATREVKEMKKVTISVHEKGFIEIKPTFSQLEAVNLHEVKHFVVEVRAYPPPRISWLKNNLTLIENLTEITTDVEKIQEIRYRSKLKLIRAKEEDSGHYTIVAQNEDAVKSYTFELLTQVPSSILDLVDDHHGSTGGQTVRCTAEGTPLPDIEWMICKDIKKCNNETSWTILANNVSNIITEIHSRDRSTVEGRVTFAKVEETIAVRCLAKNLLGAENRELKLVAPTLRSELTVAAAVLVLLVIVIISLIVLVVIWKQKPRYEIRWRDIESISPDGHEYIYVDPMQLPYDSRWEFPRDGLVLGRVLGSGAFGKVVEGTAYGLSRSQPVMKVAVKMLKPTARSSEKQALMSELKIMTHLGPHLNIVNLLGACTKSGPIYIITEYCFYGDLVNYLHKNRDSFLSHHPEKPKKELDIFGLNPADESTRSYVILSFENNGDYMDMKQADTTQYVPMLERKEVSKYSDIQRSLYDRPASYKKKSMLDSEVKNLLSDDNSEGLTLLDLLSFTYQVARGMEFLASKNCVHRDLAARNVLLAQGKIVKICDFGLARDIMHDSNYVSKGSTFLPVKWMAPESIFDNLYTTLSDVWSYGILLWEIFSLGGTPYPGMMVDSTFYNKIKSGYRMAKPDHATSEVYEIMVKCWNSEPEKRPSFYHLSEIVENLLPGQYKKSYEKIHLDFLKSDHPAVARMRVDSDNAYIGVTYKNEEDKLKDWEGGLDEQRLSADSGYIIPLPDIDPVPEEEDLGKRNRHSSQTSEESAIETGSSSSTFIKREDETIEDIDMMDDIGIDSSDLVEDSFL
Chain of Hepatocyte growth factor receptor (Homo sapiens) (P08581 whole entry): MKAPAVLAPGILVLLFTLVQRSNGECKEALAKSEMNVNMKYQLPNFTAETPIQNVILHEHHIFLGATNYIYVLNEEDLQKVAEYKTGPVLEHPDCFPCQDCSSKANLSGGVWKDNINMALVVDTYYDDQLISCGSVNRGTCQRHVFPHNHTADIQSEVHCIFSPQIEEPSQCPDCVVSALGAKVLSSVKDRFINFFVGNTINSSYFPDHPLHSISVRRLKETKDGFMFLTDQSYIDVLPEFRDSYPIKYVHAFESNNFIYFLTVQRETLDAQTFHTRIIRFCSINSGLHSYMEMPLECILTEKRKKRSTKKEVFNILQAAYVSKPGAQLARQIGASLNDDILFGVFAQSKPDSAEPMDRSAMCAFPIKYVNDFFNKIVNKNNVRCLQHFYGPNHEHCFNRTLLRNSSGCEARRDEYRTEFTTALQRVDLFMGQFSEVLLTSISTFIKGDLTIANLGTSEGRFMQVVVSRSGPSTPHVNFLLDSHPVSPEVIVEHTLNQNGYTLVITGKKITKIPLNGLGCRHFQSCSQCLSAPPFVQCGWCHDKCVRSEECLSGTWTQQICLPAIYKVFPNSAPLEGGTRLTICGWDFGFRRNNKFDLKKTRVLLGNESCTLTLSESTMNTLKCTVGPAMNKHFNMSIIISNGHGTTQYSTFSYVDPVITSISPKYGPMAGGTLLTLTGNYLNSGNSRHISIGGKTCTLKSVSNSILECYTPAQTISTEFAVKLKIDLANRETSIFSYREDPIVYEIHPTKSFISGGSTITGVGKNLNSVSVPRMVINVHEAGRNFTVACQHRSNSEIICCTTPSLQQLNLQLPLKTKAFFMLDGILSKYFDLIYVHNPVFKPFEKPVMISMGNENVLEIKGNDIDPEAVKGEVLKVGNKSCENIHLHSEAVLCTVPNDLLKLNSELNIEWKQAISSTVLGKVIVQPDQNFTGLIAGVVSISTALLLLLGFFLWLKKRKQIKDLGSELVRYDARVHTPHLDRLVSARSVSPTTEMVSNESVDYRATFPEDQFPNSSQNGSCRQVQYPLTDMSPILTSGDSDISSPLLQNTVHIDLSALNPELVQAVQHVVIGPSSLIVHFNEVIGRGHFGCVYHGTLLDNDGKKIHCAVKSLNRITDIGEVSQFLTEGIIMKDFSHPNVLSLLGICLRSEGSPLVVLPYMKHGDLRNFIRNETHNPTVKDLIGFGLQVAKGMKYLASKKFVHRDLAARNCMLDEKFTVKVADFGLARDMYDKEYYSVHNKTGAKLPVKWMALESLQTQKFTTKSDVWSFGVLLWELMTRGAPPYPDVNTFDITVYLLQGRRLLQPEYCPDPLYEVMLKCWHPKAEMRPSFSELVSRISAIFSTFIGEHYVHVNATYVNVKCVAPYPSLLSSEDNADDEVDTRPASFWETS
Chain of Platelet-derived growth factor receptor alpha (Homo sapiens) (P16234 whole entry): as the sequence (P16234 whole entry V561D) above, with D561V counted along it

SMILES	inhibition [1]	inhibition [2]	inhibition [3]	inhibition [4]	inhibition [5]	inhibition [6]	inhibition [7]	inhibition [8]	inhibition [9]	inhibition [10]	inhibition [11]	inhibition [12]	inhibition [13]	inhibition [14]	inhibition [15]	inhibition [16]	inhibition [17]	inhibition [18]	inhibition [19]	inhibition [20]
CCn1c(-c2nonc2N)nc2c(C#CC(C)(C)O)ncc(OCC3CCNCC3)c21	5.07%	3.39%	7.23%	1.8%	5.79%	1.17%	1.7%	1.64%	2.5%	4.04%	3.71%	9.32%	28.6%	4.23%	34.4%	7.44%	29.9%	5.4%	16.6%	12.1%
NC(=O)c1sc(-n2cnc3cc(C(F)(F)F)ccc32)cc1OCc1ccccc1Br	4.03%	3.08%	4.62%	2.14%	3.91%	-1.59%	4.52%	-0.38%	8.07%	1.36%	-0.86%	7.64%	6.52%	4.16%	5.38%	3.44%	2.59%	3.5%	4.58%	3.03%
NS(=O)(=O)c1ccc(N/C=C2\C(=O)Nc3ccc4ncsc4c32)cc1	10.4%	6.6%	28.3%	2.87%	22.1%	0.39%	7.72%	14.9%	43.3%	11%	51.2%	54.4%	86.9%	55.5%	91.5%	15.1%	60.9%	48.2%	90.9%	56.5%
COc1cccc(-n2ncc3c(N/N=C/c4ccncc4)ncnc32)c1	6.38%	49%	87.5%	43.2%	85%	6.35%	39.2%	18.9%	49.5%	11.1%	45.6%	43%	79.5%	44.4%	87.3%	25.4%	82.4%	40.4%	84.7%	45%
Nc1nonc1-c1nc2cnccc2n1C1CCCCC1	2.35%	-2.05%	1.3%	-1.46%	-0.59%	-0.72%	1.5%	-2.89%	7.05%	-1.73%	3.94%	3.7%	18.1%	2.4%	16.9%	1.78%	19.5%	2.95%	14.4%	4.64%
COc1cc(C=NNc2ncnc3c2cnn3Cc2ccccc2)ccc1O	-1.02%	7.35%	41.8%	3.91%	35.4%	0.56%	6.34%	-3.62%	7.19%	-1.07%	17.2%	9.07%	43.3%	6.24%	42.1%	-1.14%	1.46%	6.77%	34.3%	6.26%
Cc1cc(-c2ccco2)cc(C)c1/C=C/c1cncc(-c2nn[nH]n2)c1	1.64%	1.98%	5.29%	2.99%	3.6%	0.26%	3.44%	4.92%	3.8%	-1.44%	-4.43%	5.56%	9.36%	3.41%	3.27%	2.56%	3.42%	2.25%	7%	0.05%
COc1cccc(COc2cc(-n3cnc4ccccc43)sc2C(N)=O)c1	2.93%	-0.93%	-1.31%	-1.21%	-1.14%	-2.89%	-0.86%	4.83%	2.86%	-1.3%	-3.86%	4.14%	14.5%	0.88%	6.81%	1.86%	-0.65%	0.87%	5.54%	0.6%
NS(=O)(=O)c1ccc(-c2ccc3c(NC(=O)C4CC4)n[nH]c3c2)cc1	-0.4%	2.87%	3.71%	1.42%	3.29%	0.15%	4.26%	-4.19%	0.32%	3.88%	8.82%	5.05%	15.1%	1.45%	5.77%	2.04%	1.43%	-0.07%	8.8%	6.55%
Fc1ccc(-c2ncn(C3CCNCC3)c2-c2ccnc(Oc3ccccc3)n2)cc1	1.61%	2.38%	2.64%	0.89%	1.56%	0.77%	6.11%	5.19%	0.34%	1.71%	-0.77%	5.35%	9.51%	2.07%	4%	1.52%	5.42%	2.95%	5.32%	3.81%
CCn1c(-c2nonc2N)nc2c(C#CC(C)(C)O)ncc(OC[C@@H]3CCCN3)c21	2.22%	2.35%	1.33%	1.2%	1.89%	-0.41%	-0.43%	5.01%	5.81%	-2.15%	-3.74%	5.65%	24.4%	7.78%	44.4%	4.92%	26.6%	2.28%	22.3%	8.36%
COc1cc2c(cc1Nc1nc(Nc3ccsc3C(N)=O)c3cc[nH]c3n1)N(C(=O)CN(C)C)CCC2	94.9%	3.9%	5.94%	2.54%	2.25%	1.81%	6.9%	6.76%	7.29%	3.98%	28.6%	11.4%	26.1%	2.44%	3.25%	1.93%	2.94%	3.24%	13.9%	10.4%
CCn1c(-c2nonc2N)nc2c(C#CC(C)(C)O)nc(O[C@@H](CN)c3ccccc3)cc21	76.6%	2.08%	22.1%	0.81%	16.8%	0.05%	0.57%	3.67%	-0.12%	-1.29%	1.93%	32%	70.5%	49.8%	89.5%	34.5%	86.8%	29.6%	79.3%	50.3%
CCn1c(-c2nonc2N)nc2c(C#CCN)ncc(OCCCN)c21	-1.19%	0.47%	2.24%	1.28%	0.49%	0.13%	0.01%	0.78%	4.36%	2.41%	12.2%	7.42%	11.7%	0.26%	8.54%	2.16%	5.96%	4.02%	3.51%	9.08%
